Assay outcomes as filed in PubChem.
The list is not random: actives were taken first. Their share in the collection is about 8.8%.
KB-3-1 cytotox – kills parental KB-3-1 adenocarcinoma cells. KB-3-1 viability, CellTiter-Glo ATP luminescence, 72 h. Potency, µM (series often up to 46.1 µM), actives largely listed as cytotoxic. hit rate 1.4% among 400,000; also: nearly all actives have a fitted effect of over 60% in size
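Cells are dispensed, compounds pinned in, plates held at 37 °C for 72 h, then CellTiter-Glo is added and luminescence read after 10 minutes. Cell line: parental KB-3-1 in phenol-red-free DMEM, 10% FBS.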
HT1080 IDH1KD tx – HT-1080 IDH1 knockdown cell toxicity (counter line). HT-1080 IDH1 knockdown viability, ATP luminescence, 48 h. Potency, µM (top dose mostly 46.1 µM), hits mostly cytotoxic. hit rate 2% among 360,000
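Using the IDH1-knockdown HT-1080 line run in the same batch and compound series as the NT line, viability after 48 h at 37 °C was determined by CellTiter-Glo luminescence and expressed as % activity.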
KB-V1 MDR tox – kills drug-selected multidrug resistant KB-V1 cells; KB-V1 MDR cells viability, CellTiter-Glo, 72 h; Potency, µM (series often up to 46.1 µM), most hits filed as cytotoxic; hit rate 3.4% among 400,000; AID 1347076; also: nearly all actives have a fitted effect of over 60% in size
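Following 72 h at 37 degrees C with compound, KB-V1 cell viability was read by CellTiter-Glo luminescence, medium being phenol-red-free DMEM plus 10% FBS; concentration-response parameters came from normalized, curve-fitted qHTS data.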
HT1080NT lethal – kills 2HG-producing HT-1080-NT fibrosarcoma cells | hit rate 1.6% among 360,000 | Potency, µM (series often up to 46.1 µM), usual class: cytotoxic | HT-1080-NT fibrosarcoma viability, CellTiter-Glo ATP luminescence, 48 h;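 also: NT is the 2HG producing partner of a matched IDH1 knockdown line; nearly all actives have a fitted effect of over 55% in size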
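Compounds were tested in concentration-response format on HT-1080-NT cells for 48 hours at 37 degrees C. Cell viability came from CellTiter-Glo luminescence; curves were classified by r2, response magnitude and activity.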
IL-1B inflam inh – inhibitors of inflammasome signaling (IL-1 beta secretion); THP-1 LPS/ATP IL-1B secretion, AlphaLISA, 16 h; active compounds read low; activity change, % at 57.5 µM; hit rate 4.7% among 360,000; in the data active = activity change below about -50%; inconclusive = mostly about -30% to -49%
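THP-1 cells pretreated 1 hr with compounds (up to 57.5 uM final), then stimulated with LPS (250 ng/mL final) plus ATP (1.25 mM final); secreted IL-1B measured by AlphaLISA after 16 hr, decreased signal indicating inhibition.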
Large screens that a line does not name were inactive. Unless noted, calls follow the shape of the dose curve; as a rule, active = well fitted curve in the direction sought with a large enough effect; inconclusive = small, poorly fitted or top-dose-only effect, or another doubt; inactive = no such curve, though single readings can be large; an effect the other way counts as inactive or inconclusive.

CC(=O)N(C(C)=O)C1=C(C#N)C2(CCCCC2)Cc2ccccc21	HT1080 IDH1KD tx inconclusive, HT1080NT lethal inconclusive, IL-1B inflam inh -74
Oc1ccc(N2CCN(C(c3ccc(Cl)cc3)c3nnnn3Cc3ccc(F)cc3)CC2)cc1 (stereo not drawn)	KB-3-1 cytotox inconclusive (no result: HT1080 IDH1KD tx, HT1080NT lethal, IL-1B inflam inh)
N#CC(C#N)=C1C=CC=CN1/C(=C\c1ccco1)C(=O)c1ccccc1	KB-3-1 cytotox inconclusive, HT1080 IDH1KD tx inconclusive, KB-V1 MDR tox inconclusive, HT1080NT lethal inconclusive, IL-1B inflam inh -98
CCOC(=O)C1=C(NC(=S)NC(=O)c2ccccc2)c2ccccc2CC1(C)CC (stereo not drawn)	KB-3-1 cytotox 16µM, HT1080 IDH1KD tx inconclusive, KB-V1 MDR tox inconclusive, IL-1B inflam inh -56
C=CCN1CC(=O)N2C(c3ccccc3)c3[nH]c4ccccc4c3C[C@H]2C1=O (stereo partly drawn)	KB-3-1 cytotox 6.5µM
CO/N=C/NC(=O)NOCc1ccc(Cl)cc1Cl	none
COc1ccc2c(c1)c1c(c(=O)n(-c3cccc(C)c3)c(=O)n1CC(=O)NCCC1=CCCCC1)n2C	none (no result: HT1080 IDH1KD tx, HT1080NT lethal, IL-1B inflam inh)
Clc1ccc2nccnc2c1	KB-3-1 cytotox inconclusive (no result: HT1080 IDH1KD tx, HT1080NT lethal, IL-1B inflam inh)
Cc1nnc(NC(=O)Cn2cnc3c2c(=O)n(C)c(=O)n3C)s1	none
Nc1ncnc2c1nc(Cl)n2[C@@H]1O[C@H](CO)[C@@H](O)[C@@H]1O	KB-3-1 cytotox inconclusive (no result: HT1080 IDH1KD tx, HT1080NT lethal, IL-1B inflam inh)
C=CCN1C(C(=O)c2ccccc2)=C(OC(=O)COc2ccccc2)c2ccccc2S1(=O)=O	KB-3-1 cytotox inconclusive, HT1080 IDH1KD tx inconclusive, KB-V1 MDR tox 12µM, HT1080NT lethal inconclusive
O=C(COc1ccccc1)NNc1nc2c(F)cc(F)cc2s1	none
OCCCN1CCN(CCCOc2ccccc2-c2ccccc2)CC1	KB-V1 MDR tox inconclusive, IL-1B inflam inh inconclusive
COc1cc(-c2noc(C)c2C(=O)NCCO)cc(OC)c1OC	none
Cc1ccc2c(c1)c1c(n2CC(O)CN2CCCCC2C)CCCC1 (stereo not drawn)	KB-3-1 cytotox inconclusive, HT1080 IDH1KD tx inconclusive, HT1080NT lethal 18µM
COC(=O)[C@@]12C[C@@H](CC(=O)NCCc3ccccc3OC)C(=O)N(Cc3cccc4ccccc34)C1=CCC(C)(C)C2	KB-3-1 cytotox inconclusive, KB-V1 MDR tox 23µM, HT1080NT lethal inconclusive
Cc1ccc(NC(=O)CSc2ncnc3ccccc23)cc1S(=O)(=O)N1CCCCCC1	KB-V1 MDR tox inconclusive, IL-1B inflam inh -90
Cc1ccc(S(=O)(=O)N(C)C[C@@H]2OCc3ccccc3-c3c(n(C)c4ccccc34)C(=O)N([C@H](C)CO)C[C@@H]2C)cc1	KB-3-1 cytotox inconclusive, HT1080 IDH1KD tx inconclusive, KB-V1 MDR tox inconclusive
Cc1ccc(S(=O)(=O)Nc2cccc(C(=O)NC3CCN(Cc4ccccc4)CC3)c2)cc1F	IL-1B inflam inh -66.1
O=c1[nH]c(/C=C/c2ccc(OC(F)F)cc2)nc2c1cnn2-c1ccccc1	IL-1B inflam inh -56
O=C1c2ccccc2C2N1CCCN2C(=O)c1sc2ccccc2c1Cl (stereo not drawn)	KB-3-1 cytotox inconclusive, KB-V1 MDR tox inconclusive
Cc1ccc2sc(N(CCCN(C)C)C(=O)CCS(=O)(=O)c3ccccc3)nc2c1C	KB-3-1 cytotox 16µM, HT1080 IDH1KD tx inconclusive, HT1080NT lethal inconclusive, IL-1B inflam inh -93
COCCCNC(=O)C(C#N)c1nc2ccccc2nc1N1CCN(Cc2ccccc2)CC1 (stereo not drawn)	IL-1B inflam inh -57.7
COc1cc(/C=C2\SC(=Nc3ccccc3)NC2=O)cc(Cl)c1O	HT1080 IDH1KD tx inconclusive
CC(=O)Nc1cccc(N/C(N)=N/c2nc(C)cc(C)n2)c1	none
Cc1ccc(-n2ncc(C(=O)N3CCN(Cc4ccccc4)CC3)c2C2CCN(C(=O)OC(C)(C)C)CC2)c(C)c1	KB-V1 MDR tox inconclusive (no result: HT1080 IDH1KD tx, HT1080NT lethal, IL-1B inflam inh)
O=C(NC1CCN(Cc2ccc(Cl)cc2Cl)CC1)c1ccccc1	IL-1B inflam inh -50.1
COc1ccc(NS(=O)(=O)c2ccc(Cl)c(NC(=O)c3cccnc3Cl)c2)cc1	KB-V1 MDR tox 21µM
CC1=NN(c2cccc(C(=O)O)c2)C(=O)/C1=C\C=C/c1ccccc1	KB-3-1 cytotox inconclusive, HT1080 IDH1KD tx inconclusive, KB-V1 MDR tox inconclusive, HT1080NT lethal inconclusive, IL-1B inflam inh -103
COc1ccc(C(=O)C2CCCN(Cc3ccc4nonc4c3)C2)cc1F (stereo not drawn)	none
Cc1cc(/C=C2\Cc3ccccc3C2=O)c(C)n1-c1ccccc1	IL-1B inflam inh -61.9
COc1ccc(C)cc1Nc1cc(C)nc(C)n1	none (no result: HT1080 IDH1KD tx, HT1080NT lethal, IL-1B inflam inh)
CCC1=Nc2cc(C(=O)NCCCOC)ccc2Sc2ccccc21	KB-3-1 cytotox 0.82µM, HT1080 IDH1KD tx 1.03µM, KB-V1 MDR tox 0.231µM, HT1080NT lethal 0.651µM
Cc1ccc(Cl)cc1N1CCN(C(=O)c2cc(S(=O)(=O)N3CCCCC3)cn2C)CC1	none (no result: HT1080 IDH1KD tx, HT1080NT lethal, IL-1B inflam inh)
COC(=O)c1ccc(/C(O)=C(\C#N)c2nc3ccccc3s2)cc1	KB-V1 MDR tox 8.2µM, IL-1B inflam inh -77
CCOC(=O)c1nnc(-c2ccccc2)nc1Sc1c(Cl)cccc1Cl	HT1080 IDH1KD tx 21µM, HT1080NT lethal inconclusive, IL-1B inflam inh -116
CCCCCCC(=O)N=Nc1c(O)[nH]c2ccc([N+](=O)[O-])cc12	none
CCn1c(=O)n(CC)c2cc(N3CCCC3)c(NC(=O)c3cc(Cl)ccc3OC)cc21	KB-3-1 cytotox inconclusive, IL-1B inflam inh -63.6
OC[C@@H]1CN(Cc2ccccc2)C[C@H](n2cnc3c(NCc4ccco4)ncnc32)O1	none
CCN(CC)CCNC(=S)Nc1ccc2nc(N3CCN(C)CC3)cc(C)c2c1	HT1080NT lethal inconclusive, IL-1B inflam inh -51
COCCNC(=S)N1CCc2cc(OC)c(OC)cc2C1COc1ccc(C(C)C)cc1 (stereo not drawn)	IL-1B inflam inh inconclusive
O=C(NCC1CCCO1)C(c1ccncc1)N(Cc1cccs1)C(=O)Cn1nnc(-c2ccc(F)cc2)n1 (stereo not drawn)	none
Cc1noc(/C=C/c2cccnc2)c1[N+](=O)[O-]	KB-3-1 cytotox 21µM, HT1080 IDH1KD tx inconclusive, HT1080NT lethal 21µM, IL-1B inflam inh -94
COc1cc(CNc2ccc(C)c(C)c2)cc(OC)c1OC	HT1080 IDH1KD tx 4µM, KB-V1 MDR tox inconclusive, HT1080NT lethal 5µM
CCCc1nc(SCC(=O)NC2CCCC2)c2ccccc2n1	IL-1B inflam inh -58
CS(=O)(=O)Nc1cccc(-c2cc(NC=O)c3ncc(-c4ccc(F)c(Cl)c4)n3c2)c1	KB-3-1 cytotox inconclusive, HT1080 IDH1KD tx inconclusive, KB-V1 MDR tox inconclusive, HT1080NT lethal inconclusive
Cc1ccc(S(=O)(=O)C(CNC(=O)C(=O)NCCc2ccccc2)c2cccs2)cc1 (stereo not drawn)	none (no result: HT1080 IDH1KD tx, HT1080NT lethal, IL-1B inflam inh)
O=C(NC1CCCc2c1cnn2-c1ccc(F)cc1F)c1ccccn1 (stereo not drawn)	IL-1B inflam inh inconclusive
O=C(Nc1cccc(C(=O)N2CCCCC2)c1)C1CCCCC1	none
